Assay results taken from PubChem BioAssay AID2546 (National Center for Advancing Translational Sciences (NCATS), 2010).
Several values for one entry are separate records, joined by “and”; a condition that tells them apart may be missing. Equal values may be shown once. Out of some 310,000 compounds screened, about 11,000 (3.5%) were called active. Roughly 8% stayed inconclusive and do not appear here. The list comes from a sample in which actives are over-represented; it also holds similar structures and randomly drawn compounds. A number with no mark means an inactive call. The call rests on the fitted dose curve; in most records, active means well fitted inhibition curve with a large enough effect; inconclusive means small, poorly fitted or top-dose-only effect, or effect the other way; inactive means flat fitted curve, though single readings scatter.

experiment: VP16 counterscreen qHTS for inhibitors of ROR gamma transcriptional activity; conditions: Drosophila S2 Gal4-VP16 UAS-luciferase, luminescence, 20 h; series mostly up to 53.6 µM; activity, negative = inhibition: at the top concentration;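 further: Gal4-VP16 expression switched on by copper sulfate through the metallothionein promoter; nearly all actives have a fitted effect of over 50% in size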
Excerpt: NIH Molecular Libraries Probe Production Network [MLPCN]
NIH Chemical Genomics Center [NCGC]
Assay Provider: Dan Littman, New York University
The retinoic acid-related orphan receptor (ROR) gamma is a transcription factor that has a central role in the differentiation of Th17 cells, a subset of T helper cells that secrete the inflammatory cytokines IL-17, IL-17F, and IL-22. Th17 cells have been implicated in graft versus host disease, autoimmune disease and asthma. ROR gamma is induced in naive T helper cells in the presence of TGF-beta combined with IL-6, IL-21, or IL-23, and thereafter directs the expression of the Th17 lineage cytokines. To identify nonspecific inhibitors, a Drosophila Schneider cell line was stably transfected with two vectors: a gene expressing a fusion of the Gal4 DNA binding domain and VP16 transactivation domain under the control of the metallothionine promoter and a Photinus luciferase reporter regulated by the Gal4 binding site enhancer, UAS. […] Small molecule inhibitors that inhibit components common to the RORgt and VP16 assays, such as the Gal4 DNA binding domain or the UAS luciferase reporter, will be active in both assays and thus scored as nonspecific.
For screening, 600 cells in 4 uL/well were dispensed into white solid 1536-well plates (Grenier) using a solenoid-based dispenser. Following transfer of 23 nL compound or DMSO vehicle by a pin tool, the plates were incubated 1 hr at ambient temperature, and 1 uL/well copper sulfate (700 uM final concentration) was added. The plates were centrifuged 15 s at 1000 RPM and incubated 20 hr at ambient temperature. After addition of 1.5 uL Photinus luciferase detection reagent, the plates were incubated 10 min at ambient temperature and then read by a ViewLux (Perkin Elmer) to detect luminescence.
On the % scale 0 is the no-effect control and ±100 the full control effect; potency means the concentration at half of the fitted maximal effect.

SMILES	activity, negative = inhibition [%]	Potency
CCCCCCC(=O)N(O)C1CC(=O)N(c2ccccc2)C1=O (configuration not stated)		5.01 µM (active)
O=C(c1cccnc1)N1CCN(S(=O)(=O)c2cccs2)CC1	-8.19	
CCCCC[C@H]1CN(C2CCCCC2)C(=O)[C@@H]1CC(=O)NCc1ccc(OC)cc1	4.56	
Cc1cc(-c2ccc(C)c(S(=O)(=O)NCCCN(Cc3ccccc3)C(C)C)c2)on1	13.3	
CCOc1ccc(NC(=O)c2nc(SCC)ncc2Cl)cc1	-3.47	
O=S(=O)(c1ccc(Cl)cc1)c1nc(-c2ccco2)oc1N1CCCCC1	-7.28	
Cc1ccc(C(=O)CSc2nnc(Cn3nnc4ccccc43)n2C)cc1	15.3	
CCCCNc1nc2c(c(=O)n(C)c(=O)n2C)n1Cc1cccc(OC)c1		4.47 µM (active)
Cc1cc(/C=N/NC(=O)c2cccnc2)c(C)n1CC(C)C	-18.2	
COc1cnc(-c2ccccn2)nc1Oc1ccc(C(C)(C)C)cc1		12.6 µM (active)
COc1ccccc1/C=C/C(=O)NC1CC2CCC1C2 (configuration not stated)	22.3	
CC(=O)c1cccc(NC(=O)CN2C(=O)c3cccnc3Oc3ccc(Cl)cc32)c1	8.7	
Cc1cccc(NC(=O)c2cccc(C(=O)Nc3cccc(C)c3C)n2)c1C	19	
COc1ccc2cc(C(=O)NCC3CCCO3)[nH]c2c1 (configuration not stated)	5.86	
Fc1cc(F)c2nc(Nc3nc4c(F)cccc4s3)sc2c1		7.08 µM (active)
C[C@H](NC(=O)[C@@H]1Cc2ccccc2CN1C(=O)OC(C)(C)C)C(=O)NC1CCCC1	-1.53	
CCc1ccc(OCC(=O)NCC(c2ccc(Cl)cc2)N2CCCCC2)cc1 (configuration not stated)	-13.5	
O=S(=O)(NC1CCCCC1N1CCN(c2ccccc2F)CC1)c1ccccc1 (configuration not stated)	1.87	
COc1ccc(Cl)cc1CSc1ncn[nH]1	0.416	
O=c1oc2ccccc2cc1-c1csc(Nc2ccc(O)cc2)n1	1.22	
Cc1cc(C)c(SCCc2ccncc2)c(C)c1		11.2 µM (active)
O=C(NCC1COc2ccccc2O1)C1(c2ccccc2)CCCC1 (configuration not stated)	-20.2	

SMILES	activity, negative = inhibition [%]	Potency
CCCCN1CCNC1=S	-7.57	
Cc1cccc(NC(=O)c2nc(S(=O)(=O)Cc3ccccc3)ncc2Cl)c1		4.47 µM (active)
COc1ccccc1CN1CCN(C(c2ccccc2)c2ccccc2)CC1	-11.1	
Cc1cc(NC(=O)CCN2CCN(Cc3ccccc3)CC2)ccc1Br	-8.54	
O=C(/C=C/c1ccco1)NC(=S)N1CCCCC1		22.4 µM (active)
COc1ccc(/C=C2\SC(=O)N(CCC(=O)NCCCn3ccnc3)C2=O)cc1	0.385	
O=C(N/N=C/c1ccoc1)c1ccc(Cl)cc1Cl	-4.59	
CC(C)C[C@@H](COc1ccccc1)N1CCN(CC(C)C)CCC1=O	-0.104	
COc1ccc(-n2ncc3c(SCC(=O)NNC(C)=O)ncnc32)cc1	-6.63	
Cn1c(Nc2cccc(Cl)c2)nc2ccccc21	-12.6	
CCN1CCN(c2sc(S(C)(=O)=O)nc2S(=O)(=O)c2ccc(Cl)cc2)CC1	1.58	
CCOc1ccc(N(CC(=O)NCCc2ccc(F)cc2)S(=O)(=O)c2ccccc2)cc1	-5.48	
Cc1ccc(OCC(=O)Nc2ccc(N3CCN(C(=O)c4ccco4)CC3)cc2)c(C)c1	0.609	
O=C(Cc1c(Cl)cccc1Cl)NC1CC1	-0.236	
CCOc1ncccc1C(=O)NCCc1ccc(OC)cc1	-0.0396	
CCOC(=O)c1ccc(NC(=O)Cc2cccs2)cc1	3.14	
C/C(=C\C(=O)c1ccc(Br)cc1)N1CCCCC1	1.38	
OC(c1nc2ccc(F)cc2[nH]1)C(O)c1nc2ccc(F)cc2[nH]1 (configuration not stated)	-3.31	
Cc1[nH]c2ccc(C(=O)N3CCN(C)CC3)cc2c1C	-1.22	
CC(=O)N1c2ccc(S(=O)(=O)N3CCC(C(=O)N4CCN(c5ccccc5)CC4)CC3)cc2CC1C (configuration not stated)	4.75	
COc1cc2[nH]c(=S)n(CCN3CCCCC3C)c(=O)c2cc1OC (configuration not stated)	-1.96	
O=C(Cc1cccc2ccccc12)NNC(=O)Nc1ccc(Cl)cc1	2.73	

SMILES	activity, negative = inhibition [%]	Potency
Cc1ccc(/C=C2\SC(=S)N(CCC(=O)Nc3ccc(O)cc3)C2=O)cc1	7.84	
COc1ccc(/C=C/c2c(-c3cccc(C)c3)oc3ccc(-c4ccc5c(c4)OCO5)cc23)cc1	-8.59	
Cc1cccc(/C(N)=N/OC(=O)c2ccccc2Cl)c1		5.01 µM (active)
Cc1cccc(N2CCN(S(=O)(=O)c3ccc(-c4cc(C)no4)s3)CC2C)c1 (configuration not stated)	1.53	
Cc1cccc(NC(=S)NCCc2ccc(Cl)cc2)c1C		7.08 µM (active)
Cc1nc2ccc(C(=O)O)cc2[nH]1	-8.16	
COCCNC(=S)N(CCc1c(C)[nH]c2ccc(C)cc12)Cc1cccnc1	1.9	
O=C(Nc1ccccc1)OCc1cc(-c2ccc(Cl)cc2)on1	-8.41	
COc1ccc(OC)c(CCNC(=O)CCn2ccc3cc(S(=O)(=O)N4CCCC4)ccc32)c1	-2.74	
S=c1[nH]nc(-c2cccs2)n1/N=C/c1cccs1	-3.28	
Cc1nc2cc(C(F)(F)F)ccc2n1CCNc1nc(-c2cc(Cl)c(N)c(Cl)c2)cs1	-0.934	
CCc1ccc(/C=N/NC(=O)c2nnn(-c3nonc3N)c2CN2CCc3ccccc32)cc1	-19.6	
CCOc1ccc(-c2noc(CCC(=O)NC3CCCC3)n2)cc1OC	6.06	
COc1ccc(Cc2nc(-c3ccccn3)no2)cc1OC	-24.4	
C=Cn1cc[n+](CC(=O)c2ccc(OC)c(OC)c2)c1	-1.6	
Oc1c(Cl)cc(Cl)c(Cl)c1Cc1c(O)c(Cl)cc(Cl)c1Cl		3.16 µM (active) and 7.08 µM (active) and 3.98 µM (active)
CN(CCOc1ccc(CC2SC(=O)NC2=O)cc1)c1ccccn1 (configuration not stated)	6.05	
CN(C)c1ccc(/C=C/C(=O)c2ccc(O)cc2)cc1[N+](=O)[O-]		5.01 µM (active)
COC(=O)CN1C(=O)C(C)(C)Oc2ccc(C(=O)Nc3cccc(OC)c3)cc21	3.12	
COc1ccc(N(C(=O)c2snc(C(N)=O)c2N)C(C(=O)NC2CCCC2)c2ccco2)cc1OC (configuration not stated)	18.6	
O=C(C1CCCO1)N1CCN(C(=S)Nc2cccc(Cl)c2)CC1 (configuration not stated)	4.52	
CCCCNC(=S)NNC(=O)c1cc(C)on1		11.2 µM (active)

SMILES	activity, negative = inhibition [%]	Potency
CCOc1ccc(-c2n[nH]c(C)c2-c2ccccn2)c(O)c1	-5.31	
CC(=O)Nc1ccc(S(=O)(=O)N2N=NC3C2C2CC4C3(CN(C(=O)OC(C)(C)C)S4(=O)=O)O2)cc1 (configuration not stated)	2.47	
COC(=O)Cc1ccc(NC(=S)NCc2ccco2)cc1	-2.3	
CCCNC(=O)COc1coc(CN2CCN(Cc3ccccc3)CC2)cc1=O	-4	
Cc1ccc(C(C)C)cc1OCC(=O)Nc1ccccc1N1CCCC1	-3.18	
C/C(=N\NC(N)=S)c1ccncc1	-10.3	
CCOC(=O)/C(=C\c1ccc([N+](=O)[O-])cc1)C(=O)c1cc(C(C)=O)c(Nc2ccccc2)s1		5.62 µM (active)
COc1cc2ccccc2cc1C(=O)Nc1ccccc1C	12.7	
C=C1CCN(C(CC(C)C)C(=O)N2CCOCC2)S(=O)(=O)c2ccccc21 (configuration not stated)	1.67	
CCC(C(=O)OC)n1cnc2scc(-c3ccc(C)cc3)c2c1=O (configuration not stated)	-5.09	
CC(=O)Cc1nsc(NC(=O)c2ccc(COc3ccc(C)cc3)o2)n1	-3.91	
OC(CNCCc1ccc(Cl)cc1Cl)COc1ccccc1 (configuration not stated)	-1.98	
COc1cc(C(=O)NCc2nnc(SCC(=O)c3ccc(Cl)cc3)o2)cc(OC)c1OC	-6.58	
COc1ccc(N2CCC(N3CCN(C)C(CCO)C3)CC2)cc1 (configuration not stated)	-1.4	
O=C(COC(=O)c1ccc(Oc2ccccc2)cc1)Nc1nnc(-c2ccccc2)o1		5.62 µM (active)
COc1ccc(NC(=O)CN2C(=O)COc3ccc(S(=O)(=O)N4CCOCC4)cc32)c(OC)c1	5.17	
Cc1c(C(=O)N2CCCc3ccccc32)oc2ccccc12	-1.3	
S=c1[nH]nc(-c2ccco2)n1/N=C/c1ccccc1	0.747	
CCCOc1cccc(C(=O)Nc2ccccc2C(=O)N2CCN(C)CC2)c1	2.85	
O=C(COC(=O)c1ccc(F)cc1)Nc1nc2ccc([N+](=O)[O-])cc2s1	-1.03	
CC(=O)c1c(C)[nH]c(C(=O)COC(=O)c2cccc(S(=O)(=O)N(C)c3ccccc3)c2)c1C		5.62 µM (active)
Cc1ccc(S(=O)(=O)NNC(=O)/C=C/c2cccc(F)c2)cc1	-0.326	

SMILES	activity, negative = inhibition [%]	Potency
CC(C)CCNc1nc(N2CCCC2)c2c(c1C#N)CCN(C)C2		11.2 µM (active)
Cc1ccc(-c2noc(C3CCCN(C(=O)c4cccc(Cl)c4)C3)n2)o1 (configuration not stated)	4	
O=S(=O)(/C=C/c1ccccc1)N1CCNCC1	4.26	
COCCc1nn2c(=O)cc(COC(=O)c3cc(OC)c(OC)c(OC)c3)nc2s1	1.47	
CCCCOc1ccc(C(C)(O)CCN2CCOCC2)cc1 (configuration not stated)	3.9	
Cc1cccc(S(=O)(=O)N2CN(CC3CCCO3)c3nc4ccccc4nc32)c1 (configuration not stated)	5.1	
CC(C)(C)NC(=O)C(=O)NN=C1CCCCCCC1	13.8	
Cn1nccc1C(=O)NC1CCCc2c1cnn2-c1ccc(F)cc1F (configuration not stated)		0.891 µM (active)
Cc1cccc(C(=O)NCC(=O)OCC(=O)N2CC3(C)CC2CC(C)(C)C3)c1 (configuration not stated)	-8.87	
CCCn1c(NC(=O)C23CC4CC(CC(O)(C4)C2)C3)nc2ccccc21		5.62 µM (active)
O=C(Cn1ncc2c3ccccc3n(Cc3ccccc3)c2c1=O)NCCCN1CCOCC1	-6.6	
COc1ccc(S(=O)(=O)NCCc2cc3ccc(C)c(C)c3[nH]c2=O)cc1	6.83	
CCN(C(=O)CN1C(=O)/C(=C/c2ccc(F)cc2)SC1=S)C1CCS(=O)(=O)C1 (configuration not stated)	-1.96	
OCCNc1nc2ccccc2n1-c1ncnc2sc3c(c12)CCC3		10 µM (active)
O=C(NC1CCN(Cc2ccccc2)CC1)c1c(F)cccc1F	3.22	
Cn1cccc1/C=N/NC(=O)c1ccc(OC(F)(F)C(F)F)cc1		5.62 µM (active)
CCc1ccc(NC(=O)N2CCN(c3ccccc3)CC2)cc1	24.1	
COc1cccc(-n2c(=S)[nH]c3c(oc4ccccc43)c2=O)c1		11.2 µM (active)
O=C(Nc1nc2ccc([N+](=O)[O-])cc2s1)c1ccncc1	-3.85	
